HEK293 tox – cytotoxicity in counter-screen for GLP-1R inverse agonists; HEK293 cAMP-luciferase reporter cells, luminescence, 24 h; Potency, µM (series often up to 38.3 µM), actives largely listed as inhibitors; 410,000 compounds, 0.13% hits;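 note: loss of luciferase light is scored as toxicity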
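Compound-treated cells are incubated 24 hr at 37 deg C under 5% CO2 after a 12 hour attachment period, then luciferase detection reagent is added and luminescence is measured following 12 min at room temperature; lowered signal indicates toxicity.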
PTHR1 ag – agonists of human PTHR1 parathyroid hormone receptor; Q03431; HEK293 GP2 PTHR1 cells, GloSensor cAMP luminescence, 1 h; Potency, µM (top dose mostly 115 µM), most hits filed as activators; 410,000 compounds, 0.075% hits; note: nearly all actives have a fitted effect of over 55% in size
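HEK-293-derived GP2 cells expressing PTHR1 and a GloSensor cAMP reporter, 3,000/well, plated overnight, given luciferin plus IBMX (each 0.5 mM as added) for 1 h at 37 °C, then compound for 1 h at 37 °C. Luminescence was read after 15 min at room temperature.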
GLP-1R agonist – activates the human GLP-1 receptor. Potency, µM (top dose mostly 45.6 µM), hits mostly activators. HEK293 GLP-1R CRE-luciferase, luminescence, 4-6 h; cells express a hypersensitive GLP-1R form. 380,000 compounds, 0.007% hits
Target sequence (P43220 whole entry, looked up): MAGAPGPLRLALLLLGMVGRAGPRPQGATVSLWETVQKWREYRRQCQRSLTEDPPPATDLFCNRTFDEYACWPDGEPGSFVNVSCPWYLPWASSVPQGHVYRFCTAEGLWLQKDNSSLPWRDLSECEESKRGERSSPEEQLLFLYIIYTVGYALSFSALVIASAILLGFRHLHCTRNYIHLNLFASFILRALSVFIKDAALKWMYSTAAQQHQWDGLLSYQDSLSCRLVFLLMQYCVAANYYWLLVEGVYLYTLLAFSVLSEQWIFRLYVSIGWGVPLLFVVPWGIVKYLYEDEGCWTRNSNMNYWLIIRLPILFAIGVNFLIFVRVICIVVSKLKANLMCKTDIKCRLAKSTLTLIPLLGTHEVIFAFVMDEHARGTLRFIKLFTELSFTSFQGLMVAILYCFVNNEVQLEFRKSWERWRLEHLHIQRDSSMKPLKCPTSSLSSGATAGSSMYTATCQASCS
GLP-1R inv ag – GLP-1 receptor (human) inverse agonism | 410,000 compounds, 1.6% hits | P43220 | HEK293 GLP-1R CRE-luciferase, luminescence, 24 h; GLP-1R form is constitutively active | Potency, µM (top dose mostly 38.3 µM), actives largely listed as inhibitors; note: nearly all actives have a fitted effect of over 55% in size
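Cells are plated, allowed 12 hours at 37 deg C, then treated with compounds for 24 hr before luciferase detection reagent is added and luminescence is read after 12 min at room temperature. The HEK293 line carries constitutively active GLP-1R with a cAMP-responsive reporter.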
Of the large screens only hits and unclear results are named; the others gave an inactive call. Sampled rows, rich in hits. Any-hit rate of the full collection: about 1.7%. Calls come from the whole dose curve; as a rule, active = well fitted curve in the direction sought with a large enough effect; inconclusive = small, poorly fitted or top-dose-only effect, or another doubt; inactive = no such curve, though single readings can be large; an effect the other way counts as inactive or inconclusive.

FC(F)(F)c1nc(-c2cccs2)ncc1-c1nnnn1-c1ccc(Cl)cc1	GLP-1R inv ag 7.1µM
COc1cc(CNCCN2CCOCC2)ccc1OCc1ccc(Cl)cc1Cl	GLP-1R inv ag 3.2µM
CN[C@H](C)CCC=C(C)C	none (no result: HEK293 tox, PTHR1 ag, GLP-1R inv ag)
CCN(CC)S(=O)(=O)c1ccc2c(c1)nc(CCC(=O)Nc1cccc(C(F)(F)F)c1)n2CC	GLP-1R inv ag 10µM
Cc1ccc(N2C(=O)CCSC23C(=O)N(Cc2ccccc2)c2ccccc23)cc1 (centres undefined)	none (no result: GLP-1R agonist)
O=C(NCc1cccs1)C(Cc1ccccc1)n1cccc1 (centres undefined)	GLP-1R inv ag inconclusive
CNC1C(O)C(OC2C(NC(=O)C(O)CN)CC(N)C(OC3OC(CN)C(O)C(O)C3O)C2O)OCC1(C)O (centres undefined)	none (no result: HEK293 tox, PTHR1 ag, GLP-1R inv ag)
CN(C)CCN(C(=O)c1ccc(S(=O)(=O)N2CCCC2)cc1)c1nc2ccc(Br)cc2s1	GLP-1R inv ag 5.6µM
CCCc1ccc(-c2cc(NC(=O)CSc3n[nH]c(N)n3)n(-c3ccccc3)n2)cc1	PTHR1 ag 16µM
Cc1cc(F)ccc1NC(=O)c1ccc(NS(=O)(=O)c2cc(C(C)(C)C)ccc2C)cc1	HEK293 tox inconclusive, GLP-1R inv ag 4.47µM
O=C(OCc1ccccc1)N1CCC2CC1c1cc(N3CCOCC3)ccc12 (centres undefined)	GLP-1R inv ag inconclusive
O=C(Nc1cccc(C(F)(F)F)c1)c1cnn(-c2cccc(F)c2)c1C1CCNCC1	GLP-1R inv ag inconclusive (no result: GLP-1R agonist)
CCN(CC)S(=O)(=O)c1cccc(NC(=O)CC2CCCC2)c1	GLP-1R inv ag inconclusive
Cc1ccc(-n2ncc3c(N4CCCCC4)ncnc32)cc1Cl	GLP-1R inv ag 0.79µM (no result: GLP-1R agonist)
Cc1ccc(C(=O)Nc2ccc3c(c2)N(C)C(=O)c2ccccc2S3)cc1F	HEK293 tox inconclusive, GLP-1R inv ag 1.8µM (no result: GLP-1R agonist)
CCc1cccc(-n2c(C)nc3c(cnn3-c3ccc(C)c(C)c3)c2=O)c1	GLP-1R inv ag inconclusive
COc1cccc(C(=O)OC2CCN(C)CC2)c1	GLP-1R inv ag inconclusive
CCOc1cccc2sc(N(CCCN(C)C)C(=O)c3ccc(S(=O)(=O)N(CC)Cc4ccccc4)cc3)nc12	HEK293 tox inconclusive, GLP-1R inv ag 4µM
COc1cc(CNC2CCCC2)cc(Cl)c1OCc1ccc(F)cc1	HEK293 tox inconclusive, GLP-1R inv ag 4.5µM
Cc1nn(Cc2cccc(C(=O)NC34CC5CC(CC(C5)C3)C4)c2)c(C)c1Br	GLP-1R inv ag 2.8µM
NCCCC(N)CC(=O)NC1CNC(=O)C(C2CC(O)N=C(N)N2)NC(=O)/C(=C/NC(N)=O)NC(=O)C(CO)NC(=O)C(CO)NC1=O (centres undefined)	none (no result: HEK293 tox, PTHR1 ag, GLP-1R inv ag)
CN(Cc1ccccc1)CC(O)COc1ccc(CNCc2ccc(Cl)s2)cc1 (centres undefined)	GLP-1R inv ag 4.5µM
O=C(NCc1ccccc1)c1ccc(C2SCC(=O)N2Cc2ccccc2)cc1 (centres undefined)	GLP-1R inv ag 10µM
Cc1cc(C)c(CN2CCN(C(=O)Cn3cnc4c(NCc5ccccc5)ncnc43)CC2)c(C)c1	GLP-1R inv ag 8.9µM
COc1ccc(NC(=O)CN2C(=O)COc3ccc(S(=O)(=O)N4CCCCC4)cc32)cc1Cl	GLP-1R inv ag inconclusive (no result: GLP-1R agonist)
CSCCC(NC(=O)c1ccccc1)C(=O)N1CC=C(c2ccccc2)CC1 (centres undefined)	GLP-1R inv ag 10µM
CCc1ccc(N(CC)C(=O)c2ccc3c(=O)n4c(nc3c2)CCCCC4)cc1	none (no result: GLP-1R agonist)
CCOc1ccc(NCc2cccn2-c2nnc(N3CCC(C(=O)NCCc4ccc(OC)c(OC)c4)CC3)s2)cc1	GLP-1R inv ag inconclusive (no result: GLP-1R agonist)
CCOC(=O)C1(CCOc2ccccc2)CCN(Cc2cccc(OC)c2)CC1	GLP-1R inv ag 11µM
CN(C)CCN(C(=O)c1ccc2ccccc2c1)c1nc2cc3c(cc2s1)OCCO3	GLP-1R inv ag inconclusive
CC(=O)C1=C(O)C(=O)N(c2cc(C(C)(C)C)on2)C1c1ccc(Br)cc1 (centres undefined)	GLP-1R inv ag 8.91µM
Cc1cc(N2CCC(C(=O)Nc3ccc(F)cc3)CC2)nc(-c2ccccc2)n1	GLP-1R inv ag 10µM
COC(=O)c1c(NC(NC(=O)C(C)C)C(Cl)(Cl)Cl)sc2c1CCC2 (centres undefined)	GLP-1R inv ag 8.9µM
CC[C@@]12C(=O)N(c3cccc(Br)c3)C(=O)N1[C@H](c1ccc(F)cc1)[C@@H]1C(=O)N(C3CCCCC3)C(=O)[C@@H]12	GLP-1R inv ag 8.91µM
O=C(/C=C\Nc1ccc2c(c1)OCO2)c1cccs1	GLP-1R inv ag 2.2µM
CC(=O)Nc1ccc(S(=O)(=O)NCC2CCC(C(=O)NCCCN(C)Cc3ccccc3)CC2)cc1 (centres undefined)	GLP-1R inv ag inconclusive
CCOC(=O)c1c(C)c(-c2ccccc2)n(CC(=O)NC2CCCCCC2)c1C	none
Cc1cc(C)c2c(NC(=O)c3ccccc3Cl)c(C(=O)NCc3ccc(Cl)cc3)sc2n1	none (no result: GLP-1R agonist)
N#CC(c1cccc(Cl)c1)c1ccc2c(C(F)(F)F)cc(C(F)(F)F)nc2n1 (centres undefined)	GLP-1R inv ag 3.2µM
Oc1c(C(c2ccccc2Cl)N2CCCC2)sc2nc(-c3ccco3)nn12 (centres undefined)	none (no result: GLP-1R agonist)
CC(C)(C)OC(=O)N1CCC(c2c(C(=O)Nc3ccc4c(c3)OCO4)cnn2-c2ccc(F)cc2F)CC1	GLP-1R inv ag inconclusive (no result: GLP-1R agonist)
Cc1cccc(N2CCN(C(=O)c3nn(C)c4c3CSc3ccccc3-4)CC2C)c1 (centres undefined)	GLP-1R inv ag inconclusive (no result: GLP-1R agonist)
COc1ccc(S(=O)(=O)n2nc(C)c(S(=O)(=O)N3CCC(C)CC3)c2C)cc1C	none
CCc1ccc(NC(=O)Cc2cn(C)c3ccccc23)cc1	PTHR1 ag inconclusive, GLP-1R inv ag 10µM
O=C(C1CCN(S(=O)(=O)Cc2ccccc2)CC1)N1CCN(c2ccc(F)cc2)CC1	none (no result: GLP-1R agonist)
CCCC(=O)Nc1nnc(SCC)s1	none
COc1cc(OC)c(N(C)C(=O)Cn2ncc3c([nH]c4ccccc43)c2=O)cc1Cl	none (no result: GLP-1R agonist)
CCN1CCN(C(c2cccs2)C(C)NS(=O)(=O)c2ccc(Br)cc2)CC1 (centres undefined)	HEK293 tox inconclusive, GLP-1R inv ag 11µM
Cc1cc(C)cc(Nc2nc(-c3ccc(S(=O)(=O)N4CCCC4)cc3)cs2)c1	GLP-1R inv ag 3.5µM
CCOc1ccc(NC(=S)N2CCC(c3ccc(C)cc3)C2)cc1 (centres undefined)	GLP-1R inv ag 10µM
CCOC(=O)C1(CCOc2ccccc2)CCN(Cc2nccn2CC)CC1	HEK293 tox inconclusive, GLP-1R inv ag 10µM
COc1cccc(Cn2c(CNS(=O)(=O)c3ccc(C(C)(C)C)cc3)nc3cccnc32)c1	GLP-1R inv ag inconclusive (no result: GLP-1R agonist)
CCCCN(CCCC)/C(N)=N/c1nc(C)cc(C)n1	HEK293 tox inconclusive, GLP-1R inv ag 4µM
COc1cccc(NC(=O)Cn2c(=O)n(-c3ccc(C)cc3)c(=O)c3ccccc32)c1	none
Fc1ccc(Nc2nc(SCc3ccccc3F)nc3ccccc23)cc1	GLP-1R inv ag inconclusive (no result: GLP-1R agonist)
COc1ccccc1CNC(=O)c1cc2cccc3c2n1CC(C)S3 (centres undefined)	GLP-1R inv ag inconclusive (no result: GLP-1R agonist)
O=C(Cc1ccc(Cl)cc1)Nc1ccc(-c2nnc(-c3ccco3)o2)cc1	HEK293 tox inconclusive, GLP-1R inv ag 10µM
COc1ccccc1N(Cc1ccccc1)S(=O)(=O)c1cccc(C(=O)O)c1	none
CCCCOC(=O)c1ccc(NC(=O)CC2NCCNC2=O)cc1 (centres undefined)	none
NC(=S)N/N=C/c1ccccc1OCCSc1ccc(Cl)cc1	HEK293 tox 3.16µM, GLP-1R inv ag 2.82µM
CC(=O)Nc1cc(C(=O)Nc2ccc3c(c2)N(C)C(=O)c2ccccc2S3)ccc1C	GLP-1R inv ag inconclusive (no result: GLP-1R agonist)
CC(C)c1cc(-c2cc(C(=O)NCc3ccccc3)on2)nc(NC2CCCC2)n1	none
